Test [1] is described as follows: qHTS assay to identify small molecule antagonists of the thyroid receptor (TR) signaling pathway (AID 743065). Further: nearly all actives have a fitted effect of over 55% in size. Further: potency means the concentration at half of the fitted maximal effect. A digest of the protocol:
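Antagonism measured as loss of luciferase signal in GH3 cells stably carrying a TRE-luciferase reporter, co-treated with compound and T3 (1 nM final) for 23.5 h at 37 C. Viability was read in the same well by CellTiter-Fluor.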
For orientation: Quantitative high-throughput screening tests each substance at several concentrations.

Test [2] deals with thyroid hormone receptor (rat, GH3 cells). As to the kind of experiment: qHTS assay to identify small molecule agonists of the thyroid receptor (TR) signaling pathway (AID 743066; calls by dose curve; further: on the % scale 0 is the no-effect control and ±100 the full control effect).
Test [3] can be described thus: qHTS assay to identify small molecule antagonists of the estrogen receptor alpha (ER-alpha) signaling pathway - cell viability counter screen (AID 743074; calls by dose curve; further: nearly all actives have a fitted effect of over 45% in size; further: potency means the concentration at half of the fitted maximal effect).
A short description of test [4]: qHTS assay to identify small molecule antagonists of the estrogen receptor alpha (ER-alpha) signaling pathway using the BG1 cell line - cell viability counter screen (AID 743081).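 Further: compound given together with 17beta-estradiol as the ER stimulus; nearly all actives have a fitted effect of over 45% in size.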 Further: potency means the concentration at half of the fitted maximal effect.
The target in test [5] is Estrogen receptor (Homo sapiens) (UniProt P03372). Briefly: qHTS assay to identify small molecule agonists of the estrogen receptor alpha (ER-alpha) signaling pathway (AID 743075; calls by dose curve; further: potency means the concentration at half of the fitted maximal effect; on activation: on the % scale 0 is the no-effect control and ±100 the full control effect).
Test [6] shares this target. As to the kind of experiment: qHTS assay to identify small molecule agonists of the estrogen receptor alpha (ER-alpha) signaling pathway using the BG1 cell line (AID 743079). Further: nearly all actives have a fitted effect of over 20% in size. Further: potency means the concentration at half of the fitted maximal effect. On activation: on the % scale 0 is the no-effect control and ±100 the full control effect. The settings on record: BG1Luc4E2 cells, ERE-luciferase agonist, 22 h; activation: at 70.3 µM (top of the series).
The target of another test is Aromatase (Homo sapiens) (UniProt P11511). Briefly: qHTS assay to identify aromatase inhibitors (AID 743083). Further: nearly all actives have a fitted effect of over 55% in size. Further: potency means the concentration at half of the fitted maximal effect.
Test [7] can be described thus: qHTS assay to identify small molecule antagonists of the estrogen receptor alpha (ER-alpha) signaling pathway using the BG1 cell line (AID 743080; calls by dose curve; further: nearly all actives have a fitted effect of over 25% in size; further: potency means the concentration at half of the fitted maximal effect). A digest of the protocol: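 Antagonist mode: compounds in DMSO were pinned onto BG1-Luc-4E2 cells alongside 17beta-estradiol agonist, incubated 21.5 h, and ERE-driven luciferase measured with ONE-Glo. Cytotoxicity was multiplexed using CellTiter-Fluor fluorescence.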

For test [8], the target named is Estrogen receptor (Homo sapiens) (UniProt P03372). Briefly: qHTS assay to identify small molecule antagonists of the estrogen receptor alpha (ER-alpha) signaling pathway (AID 743069; active means well fitted curve in the direction sought with a large enough effect in the signal ratio in the repeat runs, not every such curve was filed as active; inconclusive means weak or mixed curves, or effect the other way; inactive means no such curve, though single readings can be large or run the other way; the % refers to the signal ratio; further: potency means the concentration at half of the fitted maximal effect). A digest of the protocol:
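Fluorescence intensity from a beta-lactamase FRET substrate served as the read-out. Cells: HEK293 with stably integrated ER-alpha-UAS-bla reporter. Agonist 17beta-estradiol was co-added with compounds; incubation 18 hr at 37C, substrate 2 hr at room temperature.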

Calls of active or inactive are those of the source. Unless noted, the call rests on the fitted dose curve; in most records, active means well fitted curve in the direction sought with a large enough effect in the repeat runs; inconclusive means weak or mixed curves; inactive means no such curve, though single readings can be large; an effect the other way counts as inactive or inconclusive. Starred links: 1 amine or outer side, 2 acyl side, 3 side chain; linkers in the order of their positions; H or OH if unused. Positions of bridges follow the written chain, without caps; N, C: chain ends. Non-standard residues stand in square brackets, D forms with d. Residues, ends and D or L forms follow the SMILES beside them. *: point of attachment. X5 = NC1=N[C@@H]([C@H](N[*:1])C(=O)[*:2])C[C@H](O)N1; ΔAla(Z-3-ureido) = NC(=O)N/C=C(\N)C(=O)O; β3hOrn = NCCC[C@H](N)CC(=O)*; Dap = NC[C@H](N)C(=O)O

Sequence of Estrogen receptor (Homo sapiens) (P03372 whole entry, looked up): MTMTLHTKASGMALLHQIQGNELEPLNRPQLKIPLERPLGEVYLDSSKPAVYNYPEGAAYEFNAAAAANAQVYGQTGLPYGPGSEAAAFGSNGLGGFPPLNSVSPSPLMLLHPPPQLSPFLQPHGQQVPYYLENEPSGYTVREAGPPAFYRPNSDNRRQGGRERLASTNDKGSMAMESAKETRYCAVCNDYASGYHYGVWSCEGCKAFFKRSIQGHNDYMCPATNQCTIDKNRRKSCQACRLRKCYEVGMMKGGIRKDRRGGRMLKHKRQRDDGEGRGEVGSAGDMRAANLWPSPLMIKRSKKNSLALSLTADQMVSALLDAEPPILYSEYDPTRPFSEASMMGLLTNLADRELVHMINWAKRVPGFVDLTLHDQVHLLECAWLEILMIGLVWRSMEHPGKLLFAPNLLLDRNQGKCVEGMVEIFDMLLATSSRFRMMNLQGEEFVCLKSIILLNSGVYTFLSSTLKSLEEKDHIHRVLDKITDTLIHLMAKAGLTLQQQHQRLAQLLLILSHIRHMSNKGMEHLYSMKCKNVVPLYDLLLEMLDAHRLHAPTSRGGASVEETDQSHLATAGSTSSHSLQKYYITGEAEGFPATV
Sequence of Aromatase (Homo sapiens) (P11511 whole entry, looked up): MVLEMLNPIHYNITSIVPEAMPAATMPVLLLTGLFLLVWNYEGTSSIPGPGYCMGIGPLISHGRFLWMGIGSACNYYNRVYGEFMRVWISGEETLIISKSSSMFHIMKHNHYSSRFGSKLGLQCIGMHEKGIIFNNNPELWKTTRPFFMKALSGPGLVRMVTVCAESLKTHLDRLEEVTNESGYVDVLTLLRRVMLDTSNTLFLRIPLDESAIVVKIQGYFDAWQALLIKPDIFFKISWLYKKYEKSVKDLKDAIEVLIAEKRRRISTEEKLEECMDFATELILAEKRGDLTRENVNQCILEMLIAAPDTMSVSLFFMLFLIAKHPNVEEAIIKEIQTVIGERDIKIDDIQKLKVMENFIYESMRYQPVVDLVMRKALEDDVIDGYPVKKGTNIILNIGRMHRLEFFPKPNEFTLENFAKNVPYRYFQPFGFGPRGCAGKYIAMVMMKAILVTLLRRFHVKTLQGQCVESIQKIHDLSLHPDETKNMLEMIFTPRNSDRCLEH

Consider `Cc1ccc(/C(=C\CN2CCCC2)c2cccc(/C=C/C(=O)O)n2)cc1`, for which the Potency entry in test [1], in test [2], in [3] and in [4] was “inactive” in each case.
Turning to `O=C(CCCN1CCC(n2c(=S)[nH]c3ccccc32)CC1)c1ccc(F)cc1`, the Potency in test [1] is 26.6 µM (active). The Potency result in test [3] and in [5] was “inactive” throughout.
Consider `C#C[C@]1(O)CC[C@H]2[C@@H]3CCC4=C/C(=N/O)CC[C@@H]4[C@H]3CC[C@@]21CC`, for which the Potency is 11.9 µM (active) in test [1], 0.151 µM [inconclusive] (active) in [5], 0.0422 µM (active) in test [6] and 23.7 µM (active) in the test with Aromatase (Homo sapiens). The Potency entry in test [3] and in [4] was “inactive” throughout.
Regarding `CC(C)NCC(O)COc1ccccc1-n1cccc1` (configuration not stated), the Potency result (in test [1]; in test [2]; in [3]; in test [4]; in the test with Aromatase (Homo sapiens)) was “inactive” in each case.
On to `O=[n+]1ccn([O-])c2ccccc21`, for which the Potency result in [1], in test [2], in [3] and in test [4] was “inactive” each time.
For `NCCC[C@H](N)CC(=O)N[C@H]1CNC(=O)[C@H]([C@H]2C[C@H](O)NC(N)=N2)NC(=O)/C(=C/NC(N)=O)NC(=O)[C@H](CO)NC(=O)[C@H](CO)NC1=O` (β3hOrn-[Dap]SS[ΔAla(Z-3-ureido)][X5]; lactam 1-C), the Potency entry (in test [1]; in [2]; in test [3]; in test [4]; in the test with Aromatase (Homo sapiens)) was “inactive” throughout.
`CN=C1C=CC(=C(c2ccc(N(C)C)cc2)c2ccc(N(C)C)cc2)C=C1`: the Potency in [1] is 2.37 µM (active); in test [3], 9.52 µM (active); in [4], 11.9 µM (active); in the test with Aromatase (Homo sapiens), 1.33 µM (active).
`CCCCCCCCCCCCCCCCSCC(COC)COP(=O)([O-])OCC[N+](C)(C)C` (configuration not stated): the Potency in [1] is 18.8 µM (active). Besides, the Potency result in [3], in test [5], in test [6], in test [7] and in [4] was “inactive” each time.
Regarding `CC(CCc1ccc(O)cc1)NCC(O)c1ccc(O)cc1` (configuration not stated), the Potency entry (in [1]; in test [2]; in test [3]; in [4]; with Aromatase (Homo sapiens)) was “inactive” each time.
For `CC(CC(c1ccccc1)c1ccccc1)NC(C)(C)C` (configuration not stated), in [1], the Potency was 21.1 µM (active). The Potency entry (in [2]; in test [5]; in test [6]; in test [7]; with Aromatase (Homo sapiens)) was “inactive” in each case.
As for `O=C(O)CN(CC(=O)O)CC1=CC2C(=CC1=O)Oc1cc(O)c(CN(CC(=O)O)CC(=O)O)cc1C21OC(=O)c2ccccc21` (configuration not stated), the Potency entry (in test [1]; in test [2]; in test [5]; in [7]; with Aromatase (Homo sapiens)) was “inactive” in each case.
As for `C[C@H](/C=C/[C@H](C)C(C)(C)O)[C@H]1CC[C@H]2/C(=C/C=C3C[C@@H](O)C[C@H](O)C3)CCC[C@]12C`, the Potency is 16.8 µM (active) in test [1], 23.9 µM [inconclusive] (active) in test [8] and 29.8 µM (active) in [7]. The Potency result (in test [5]; in [4]; with Aromatase (Homo sapiens)) was “inactive” throughout.
Consider `CC(=O)O[C@]1(C(C)=O)CC[C@H]2[C@@H]3CCC4=CC(=O)CC[C@]4(C)[C@@]3(F)[C@@H](O)C[C@@]21C`, for which the Potency entry (in test [1]; in test [2]; in [3]; in test [4]; with Aromatase (Homo sapiens)) was “inactive” each time. In addition, the Potency in test [6] was 2.66 µM (active).
Consider `CC(C)(C)NCC(O)c1ccc(O)c(CO)n1` (configuration not stated), for which the Potency entry in test [1], in [2], in [3] and in test [4] was “inactive” throughout.
Regarding `CN1CCN2c3ncccc3Cc3ccccc3C2C1` (configuration not stated), the Potency in [1] was 21.1 µM (active). In addition, the Potency entry in test [2], in [3] and in test [4] was “inactive” each time.
As for `CCCCCCCCCCCCCCCCCC(=O)OCC(C)O` (configuration not stated), the Potency entry (in test [1]; in test [2]; in test [3]; with Aromatase (Homo sapiens)) was “inactive” in each case. In addition, in test [4], the Potency was 21.1 µM (active).
Consider `CCCCCCCCCCCCCCCCCCOP(=O)([O-])OC1CC[N+](C)(C)CC1`, for which the Potency entry in test [1], in test [2], in test [5], in test [6], in [7] and in test [4] was “inactive” in each case. Besides, the Potency entry in the test with Aromatase (Homo sapiens) was “inactive”.
In the case of `CC(=O)Oc1cccc(C(=O)O)c1OC(C)=O`, the Potency result (in test [1]; in test [2]; in [3]; in [4]; in the test with Aromatase (Homo sapiens)) was “inactive” each time.
As to `CCC(=O)O[C@H]1CC[C@H]2[C@@H]3CCc4cc(O)ccc4[C@H]3CC[C@]12C`, the Potency is 26.6 µM (active) in [1] and 0.0013 µM [inconclusive] (active) in [5]. Further, the Potency entry (in test [3]; in test [7]; in test [4]; in the test with Aromatase (Homo sapiens)) was “inactive” in each case. In addition, the activation in [6] is 52.2% (active).
Regarding `OC[C@@H](O)C(O)[C@H](O)CO`, the Potency entry (in [1]; in test [2]; in test [3]; in test [4]; in the test with Aromatase (Homo sapiens)) was “inactive” throughout.

Values taken from PubChem BioAssay (Tox21).
